ERK AVP inh = vasopressin-driven ERK pathway inhibition; HEK293-V1b, vasopressin-stimulated pERK AlphaScreen; Potency, µM (top dose mostly 57.5 µM), usual class: inhibitors; 72,000 tested, 0.99% active; AID 995; further: nearly all actives have a fitted effect of over 55% in size
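Overnight-seeded V1b-HEK293 cells in 1% FBS got compound, then vasopressin (25 nM final, 5 min, 37C), then lysis buffer. AlphaScreen detection of phospho-ERK; activity normalized to basal and full-stimulation controls.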
Hsp90 Hop PPI = changes Hsp90-Hop TPR2A binding signal, up or down; AlphaScreen TPR2A-His6 binding biotin-Hsp90 C-terminal peptide; AID 595; Potency, µM (highest dose often 57 µM); 71,000 tested, 0.44% active; active means well fitted curve in either direction with a large enough effect; inconclusive means small, poorly fitted or top-dose-only effect, or another doubt
Tau fil binding = binds recombinant human tau filaments. P10636. recombinant tau filaments, thioflavin S fluorescence, 15 h; filaments grown with octadecylsulfate alongside compound. Potency, µM (highest dose often 57.1 µM). 71,000 tested, 2% active;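 further: actives lower thioflavin S fluorescence by blocking filaments or displacing dye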
Target sequence (P10636 whole entry, looked up): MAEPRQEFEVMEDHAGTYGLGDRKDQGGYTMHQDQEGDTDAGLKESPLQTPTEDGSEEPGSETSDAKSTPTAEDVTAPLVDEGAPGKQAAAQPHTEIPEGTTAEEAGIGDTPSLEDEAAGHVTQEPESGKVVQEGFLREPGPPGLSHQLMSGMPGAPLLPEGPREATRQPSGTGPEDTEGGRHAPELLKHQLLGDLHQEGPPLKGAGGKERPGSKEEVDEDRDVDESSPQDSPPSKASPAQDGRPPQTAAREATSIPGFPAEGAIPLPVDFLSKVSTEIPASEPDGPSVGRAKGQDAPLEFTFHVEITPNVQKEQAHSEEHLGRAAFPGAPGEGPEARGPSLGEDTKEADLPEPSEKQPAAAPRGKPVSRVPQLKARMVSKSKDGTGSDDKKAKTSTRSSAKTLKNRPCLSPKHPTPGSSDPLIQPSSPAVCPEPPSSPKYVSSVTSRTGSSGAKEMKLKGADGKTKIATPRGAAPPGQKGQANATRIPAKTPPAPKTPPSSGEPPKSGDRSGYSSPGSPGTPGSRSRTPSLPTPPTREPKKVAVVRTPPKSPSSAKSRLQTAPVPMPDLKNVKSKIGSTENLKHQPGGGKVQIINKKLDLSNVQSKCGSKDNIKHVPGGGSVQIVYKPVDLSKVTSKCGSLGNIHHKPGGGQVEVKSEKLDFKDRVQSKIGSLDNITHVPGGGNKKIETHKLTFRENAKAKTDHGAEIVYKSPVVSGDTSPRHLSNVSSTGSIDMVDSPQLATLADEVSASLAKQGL
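Quantitative HTS: thioflavine S signal from ODS-induced tau filaments, excited at 450 nm, emission 510 nm. Conditions: 1 uM tau, 30 uM ODS, 15 h at 37 C, pH 7.4.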
YjeE inh = inhibitors of E. coli YjeE (TsaE) | AID 605 | Potency, µM | purified YjeE enzyme, qHTS inhibition assay | P0AF67 | 71,000 tested, 0.05% active
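Purified YjeE (10 uM) with BODIPY Texas Red-labeled ADP probe (2 uM); compounds pin-transferred, 15 min at room temperature. Binding inhibition read as decreased fluorescence polarization; ADP titration as control.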
15-hLO inh = 15-hLO (ALOX15) enzyme inhibition | Potency, µM (top dose mostly 57.1 µM), usual class: inhibitors | purified 15hLO-1, xylenol orange hydroperoxide absorbance | 74,000 tested, 1.4% active; further: nearly all actives have a fitted effect of over 55% in size
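Compounds were preincubated 15 min at room temperature with 40 nM purified human enzyme (25 mM Hepes pH 7.5, 0.01% Triton X-100); 50 uM arachidonic acid reacted 6 min. Fe-xylenol orange detection, 30 min, absorbance ratio 573/405 nm.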
Pol III holo inh = inhibitors of bacterial DNA polymerase III holoenzyme | Potency, µM (doses to about 57.1 µM) | reconstituted DNA polymerase III holoenzyme replication, biochemical | 71,000 tested, 0.25% active
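Reconstituted *E. coli* holoenzyme (0.35 nM Pol III, 1 nM beta, 154 nM SSB, 2 nM primase) was preincubated with compound for 15 min at RT. Synthesis on 1.4 nM ssM13Gori ran 35 min, then was stopped with PicoGreen/EDTA and read as dsDNA fluorescence.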
Of the large screens only hits and unclear results are named; the others gave an inactive call. Most compounds without a hit are left out; they make up all but 4.2% or so of the library. Unless noted, the call rests on the fitted dose curve; in most records, active means well fitted curve in the direction sought with a large enough effect; inconclusive means small, poorly fitted or top-dose-only effect, or another doubt; inactive means no such curve, though single readings can be large; an effect the other way counts as inactive or inconclusive.

O=c1c(-c2cccs2)nc2cnc(N3CCNCC3)nc2n1Cc1cccs1	Hsp90 Hop PPI inconclusive, Pol III holo inh 7.9µM
O=C(Nc1ccc2c(c1)OCCO2)C1CCN(S(=O)(=O)Cc2ccccc2)CC1	none
CCOC(=O)C(C#N)c1ccccn1 (stereo not drawn)	none
CCc1c(C)sc(NC(=O)CC#N)c1C#N	Tau fil binding 13µM
O=C(c1cc(C(F)(F)F)cc(C(F)(F)F)c1)N1CCC2(CCN(Cc3ccccc3)CC2)CC1	none
Cc1ccc(C)c(-c2nc3cc(N)ccc3o2)c1	none
Cc1ccc(Nc2ncc3c(n2)CC(c2ccco2)CC3=O)c(C)c1 (stereo not drawn)	ERK AVP inh inconclusive, Tau fil binding inconclusive, 15-hLO inh 20µM
CCc1nnc(NC(=O)COC(=O)CN2C(=O)c3ccccc3C2=O)s1	none
CCN1CCCC1CNC(=O)CSc1cc(=O)n(C)c2cc(Cl)ccc12 (stereo not drawn)	none
Cc1ccc(-c2nc3ccccc3[nH]2)s1	Tau fil binding 13µM
Cc1cc(C)c(C#N)c(SCC(=O)CC(=O)OC(C)C)n1	none
CN1CCc2c(sc3c2C(=O)NC(c2cn(Cc4ccccc4)c4ccccc24)N3)C1 (stereo not drawn)	ERK AVP inh 13µM, Tau fil binding inconclusive, YjeE inh inconclusive, 15-hLO inh 3.2µM
Cc1cc(C)c2[nH]c(=O)c(CN(CC3CCCO3)S(=O)(=O)c3ccc4c(c3)OCCO4)cc2c1 (stereo not drawn)	ERK AVP inh inconclusive
O=C(c1ccc(CS(=O)(=O)c2ccc(Br)cc2)o1)N1CCN(c2ncccn2)CC1	none
O=C(CSc1nnc(CNC(=O)c2c(F)cccc2Cl)o1)c1ccccc1	none
O=C(Nc1cnn(C23CC4CC(CC(C4)C2)C3)c1)c1cnn2c(C(F)(F)F)cc(-c3ccco3)nc12	ERK AVP inh inconclusive, Tau fil binding 2µM
CCn1c(=O)c(C(=O)CN2CCCc3ccccc32)c(N)n(Cc2ccccc2)c1=O	Tau fil binding 25.1µM
COc1ccc2[nH]c3c(c2c1)CN(C)CC3	Tau fil binding 25.1µM, 15-hLO inh inconclusive
CCn1c2ccccc2c2cc(NC(=O)Cc3ccc(S(=O)(=O)N4CCOCC4)s3)ccc21	Tau fil binding 6.31µM
CCN(Cc1cc2ccccc2[nH]c1=O)S(=O)(=O)c1ccccc1	Tau fil binding 12.6µM, 15-hLO inh inconclusive
Cc1c(N2C(=O)c3ccc4c5c(ccc(c35)C2=O)CC4)c(=O)n(-c2ccccc2)n1C	Tau fil binding 15.8µM, 15-hLO inh 25.1µM, Pol III holo inh 25.1µM
CCOC(=O)c1sc(NC(=O)CSc2ncn[nH]2)c(C#N)c1C	none
CCN(CC)CCN(Cc1cc2cc3c(cc2[nH]c1=O)OCCO3)C(=O)NC1CCCCC1	none
O=C(Cn1cnnn1)OCC(=O)c1ccc(Cl)s1	Tau fil binding 10µM
O=C(C1CC1)N1CCc2cc(Br)cc(S(=O)(=O)N3CCOCC3)c21	none
COC(=O)c1ccc(OCC(O)CN(CCO)CCO)cc1 (stereo not drawn)	none
O=C(NC1CCCC1)C(c1ccncc1)N(Cc1cccs1)C(=O)c1csnn1 (stereo not drawn)	none
CN1CCN(S(=O)(=O)c2ccc(SCCOc3ccccc3)nc2)CC1	ERK AVP inh 25µM, Pol III holo inh inconclusive
CCOC(=O)CNC(=O)c1ccc2[nH]c3c(c2c1)CCCC3	none
CCOC(=O)c1c(NC(=O)CSc2nnc(-c3ccccc3)n2CC)sc(C(C)=O)c1C	none
Cc1onc(-c2ccccc2Cl)c1C(=O)N1CCCc2ccccc21	none
Cc1cccc(Nc2nn3c(=O)c4ccccc4nc3s2)c1	Pol III holo inh 3.2µM
COc1ccc(CCn2c(=N)c(C(=O)N3CCN(C)CC3)cc3c(=O)n4ccccc4nc32)cc1	ERK AVP inh inconclusive, Tau fil binding 16µM
COc1ccc(-c2nc(=S)[nH][nH]2)cc1	none
CCCN(CCC)C[C@@H]1CCCCN1CCNC(=O)N1c2ccccc2C(=O)Nc2cccnc21	Tau fil binding 39.8µM, 15-hLO inh inconclusive
CN(C)c1ccc(N=Cc2nc(-c3ccccc3)oc2O)cc1	ERK AVP inh 12.6µM, YjeE inh inconclusive
Cn1c(=O)oc2cc(S(=O)(=O)NCCC(=O)N3CCc4ccccc43)ccc21	Tau fil binding 16µM
COc1ccc(-n2c(Cc3cccn3C)nnc2SCC(=O)NCC2CCCO2)cc1 (stereo not drawn)	none
Cn1c(=O)[nH]c(=O)c2c1nc(CN1CCN(c3cccc(Cl)c3)CC1)n2CCN1CCOCC1	none
CCc1ccc(CCC(=O)Nc2sc3c(c2C#N)CCCC3)o1	15-hLO inh 15.8µM

Assay outcomes deposited in PubChem BioAssay by National Center for Advancing Translational Sciences (NCATS).
